Measured values from ChEMBL document CHEMBL3988442, “University of Dundee, Small-Polar-MMV Screening Library” (2021).
In all, about 48,000 compounds went through this assay and about 13,000 (27%) showed an effect of 50% or more. Some of the results follow.

test system: Wolbachia pipientis; experiment: Anti-Wolbachia Cell-Based Screen; format: functional; parameters: scale not given: in the data most compounds retested in dose-response had high values; settings: 5 µM

Point of comparison: `CN(C)C(=O)COCc1cncc2c1CCN(C1CCOCC1)C2.O=C(O)C(F)(F)F.O=C(O)C(F)(F)F`, “Percent Effect” value 119.4%. Against it:
- CCc1nc2n(n1)CC(NCc1nc(Cc3ccccc3)no1)CC2 (stereo unspecified) — lower, 105.9%
- CCc1nc2n(n1)CC(NCc1ccnc(-c3ccccc3)n1)CC2 (stereo unspecified) — lower, 7.748%
- CCc1nc2n(n1)CC(NCc1nc3ccccc3nc1C)CC2 (stereo unspecified) — lower, -12.92%
- CCc1nc2n(n1)CC(NCc1ncc(-c3ccccc3)o1)CC2 (stereo unspecified) — lower, -4.969%
- CCc1nc2n(n1)CC(NCc1cnc(-c3ccccc3)nc1)CC2 (stereo unspecified) — lower, 109.3%
- CCc1nc2n(n1)CC(NCc1nc(-c3cccnc3)no1)CC2 (stereo unspecified) — lower, -12.29%
- c1ccc(Cc2noc(CNC3CCc4ncnn4C3)n2)cc1 (stereo unspecified) — lower, -0.1669%
- CCc1nc2n(n1)CC(NCc1nc3ccccc3o1)CC2 (stereo unspecified) — lower, -13.4%
- CCc1nc2n(n1)CC(NCc1cnn(Cc3ccccc3)c1)CC2 (stereo unspecified) — lower, 87.86%
- CCc1noc(C(C)N2CCN(Cc3cnc(C)cn3)CC2)n1 (stereo unspecified) — lower, 14.64%
- O=C(NC[C@H]1OC[C@@H](NCc2ccccc2F)[C@@H]1O)Nc1ccccc1 — lower, -9.055%
- CC(C)c1nccn1CCCNC(=O)c1ccc(-c2cncnc2)nc1 — lower, -0.1776%
- CCc1ncc2c(n1)CN(Cc1nc(-c3ccco3)oc1C)CC2 — lower, 106.4%
- Cc1ncc2c(n1)CN(Cc1nc(-c3ccsc3)oc1C)CC2 — lower, 102.9%
- Cc1ncc2c(n1)CN(Cc1nc(-c3ccco3)oc1C)CC2 — lower, 105%
- CCc1ncc2c(n1)CN(Cc1nnc(C)o1)CC2 — lower, 12.23%
- CC(C)c1ncc2c(n1)CN(Cc1cccc3c1OCCO3)CC2 — lower, 21.53%
- Cc1ncc2c(n1)CN(Cc1nc3ccccc3o1)CC2 — lower, 10.13%
- Cc1ncc2c(n1)CN(Cc1nnc(-c3occc3C)o1)CC2 — lower, 2.201%
- Cc1oc(-c2ccco2)nc1CN1CCc2cnc(C(C)C)nc2C1 — lower, 92.73%
- CCc1ncc2c(n1)CN(Cc1nc(-c3ccsc3)oc1C)CC2 — lower, 1.537%
- Cc1ccc(-c2nnc(CN3CCc4cnc(C)nc4C3)o2)cc1 — lower, -1.089%
- CC(C)c1ncc2c(n1)CN(Cc1ccc3c(c1)OCCO3)CC2 — lower, -34.65%
- CCc1ncc2c(n1)CN(Cc1nc(C)c(C)o1)CC2 — lower, -17.94%
- Cc1nc(CN2CCc3cncnc3C2)oc1C — lower, -4.156%
- COCc1ncn(Cc2nc(-c3ccco3)oc2C)n1 — lower, -24.79%
- Cc1oc(-c2ccco2)nc1CN1CCc2cncnc2C1 — lower, 88.65%
- COCCCNS(=O)(=O)c1cc(Br)sc1C — lower, 2.901%
- COc1cccc(F)c1C(C)NC(=O)NCc1cc(C(C)C)no1 (stereo unspecified) — lower, -6.055%
- O=C1CC(c2ccccc2)c2snc(C(=O)O)c2N1 (stereo unspecified) — lower, -4.128%
- CS(=O)(=O)N1C[C@@H]2CC[C@H](C1)N(Cc1ccc3nsnc3c1)C2 — lower, 5.437%
- Cc1nccn1-c1ccc(NC(=O)C2CCCN2Cc2ccoc2)cc1 (stereo unspecified) — lower, 9.601%
- C[C@H]1CN2C[C@H](O)CC2CN1Cc1ccc2nccnc2c1.Cl (stereo partly specified) — lower, 75.9%
- CCn1ccnc1CN1CCN(c2ncnc3ccsc23)CC1C (stereo unspecified) — lower, 11.61%
- COc1ccc(CN2CC(=O)N(c3ccc(C)cc3)CC2C)cc1O (stereo unspecified) — lower, -1.266%
- C[C@@H]1CN2C[C@H](O)CC2CN1Cc1ccc2nccnc2c1 (stereo partly specified) — lower, 113.8%
- Cc1nccn1-c1ccc(C(C)NCCC(C)C)cc1 (stereo unspecified) — lower, -1.351%
- CN(C)C(=O)CN1C[C@@H]2CC[C@H](C1)N(Cc1ccc3nsnc3c1)C2 — lower, 10.45%
- Cc1nccn1-c1ccc(CN2CC3C[C@@H](O)CN3C[C@@H]2C)cc1 (stereo partly specified) — lower, 108%
- CCNC(=O)CCC(=O)NC1(c2cccc(Br)c2)CC1 — lower, -12.14%
- CCc1nc(C)c(C(=O)N2C[C@H]3CC[C@@H]2CN(S(=O)(=O)N(C)C)C3)s1 — lower, 8.94%
- CN(Cc1cnn(C)c1)C(=O)NC1CCN(c2ncccn2)CC1 — lower, -3.223%
- CC(C)NC(=O)[C@@H]1CC[C@@H]2[C@@H](CCN2Cc2cn(C)c3ccccc23)O1.O=C(O)C(F)(F)F — lower, -4.98%
- Cc1cccnc1CN(C)C(C(=O)O)c1ccc(-c2ccn[nH]2)cc1 (stereo unspecified) — lower, -12.44%
- O=C(CC1OCCc2ccccc21)NCCn1cccc1 (stereo unspecified) — lower, -19.46%
- Cc1nn(C)c(N(C)C)c1CNCc1cccnc1N1CCOCC1 — lower, 75.62%
- Cc1nn(C)c(N2CCOCC2)c1CNC(c1cccs1)C(C)C (stereo unspecified) — lower, 11.33%
- COc1c(CNCc2ccccc2CO)c(C)nn1C — lower, -3.857%
- COc1ccc(C(=O)NCc2cccnc2N2CCOCC2)o1 — lower, -8.247%
- Cc1nn(C)c(N(C)C)c1CNCc1cccnc1-n1cncn1.Cl — lower, 6.556%
- Cc1nn(C)c(C)c1C(=O)NCc1cccnc1OC1CCCC1 — lower, 2.821%
- COc1c(CNCc2cccnc2N2CCN(C)CC2)c(C)nn1C — lower, 102%
- COc1c(CNCc2cccnc2OC2CCCC2)c(C)nn1C — lower, 10.48%
- Cc1nn(C)c(Cl)c1C(=O)NCc1cccnc1N1CCOCC1 — lower, 97.98%
- COc1ncccc1CNCc1c(C)nn(C)c1N1CCOCC1 — higher, 134%
- Cn1ncnc1CCNC(=O)c1cc(Cl)c(Cl)n1C — lower, -10.92%
- CCC(O)(CNCc1ncc[nH]1)c1ccc(Br)cc1 (stereo unspecified) — lower, -2.159%
- CCN(C(=O)c1ccc2nncn2c1)C(C)Cc1ccc(OC)cc1 (stereo unspecified) — lower, 0.4912%
- COc1ccccc1CN1C(=O)O[C@@H]2CN(Cc3cccc(C)n3)C[C@@H]21 — lower, 8.298%
- Cc1c(C(C)NCc2cnn(C)c2)cnn1-c1ccccc1 (stereo unspecified) — lower, 2.501%
- Cc1nn(C)c(C)c1CNCc1ccnc(N2CCOCC2)c1 — lower, 7.637%
- COc1c(CNCc2ccc(N3CCOCC3)cc2)c(C)nn1C — lower, -35.64%
- COc1ncccc1CNCc1c(C(C)C)nn(C)c1Cl — lower, -10.74%
- Cc1nn(C)c(C)c1CNCc1ccc(N2CCOCC2)nc1.Cl — lower, -2.34%
- COc1c(CNCc2cccnc2N2CCCCC2)c(C)nn1C — lower, 105.9%
- COc1c(CNCc2cccnc2N2CCOCC2)c(C)nn1C — lower, 98.1%
- CC(C)c1nn(C)c(Cl)c1CNCc1cccnc1N(C)C.Cl — lower, 4.509%
- Cc1nn(C)c(Cl)c1CNCc1cccnc1N1CCCCC1.Cl — higher, 128.1%
- COc1c(CNCc2ccnc(N3CCCC3)c2)c(C)nn1C — lower, 5.629%
- Cc1nn(C)c(C)c1CNCc1cccnc1N1CCOCC1 — lower, 117.5%
- COc1c(CNCc2ccccc2CN2CCOCC2)c(C)nn1C — lower, 9.735%
- CCN(CC)C(=O)[C@@H]1C[C@@H](NC(=O)c2ccn(C(C)(C)C)c2)CN1C — lower, -2.553%
- CCOC1CCCN(C(=O)c2[nH]nc(C3CC3)c2Br)C1 (stereo unspecified) — lower, 12.02%
- Cc1nn(C)c(C)c1CCC(=O)NCc1cccnc1OC1CCCC1 — lower, 8.443%
- Cc1nn(C)c(C)c1CC(=O)NCc1cccnc1OC1CCCC1 — lower, 8.742%
- Cc1nn(C)c(C)c1CC(=O)NCc1cccnc1N1CCOCC1 — lower, 92.54%
- O=C(NC1CCC(C(=O)N2CCSCC2)CC1)N1CCOCC1 (stereo unspecified) — lower, -2.912%
- CNC(=O)c1sccc1S(=O)(=O)Nc1ccc(C)cc1 — lower, 10.06%
- COCCNS(=O)(=O)c1ccc(Cl)c(C(=O)N(C)Cc2sccc2C)c1 — lower, 1.059%
- COC(=O)CNC(=O)c1cccc(C(=O)N(C)c2ccccc2)c1 — lower, -13.83%
- COC(=O)CNC(=O)c1sccc1N(C)S(=O)(=O)c1ccc(Cl)cc1 — lower, 108.4%
- CC(=O)NCCNC(=O)c1sccc1Br — lower, 4.913%
- Cc1ccc(S(=O)(=O)N(C)c2ccsc2C(=O)NCC(C)C)cc1 — lower, 110.5%
- COCC1CN(c2ccc(Cl)cc2C#N)CCO1 (stereo unspecified) — lower, -47.15%
- CN(C(=O)CN1CCCC1c1cnn(C)c1)C1(C#N)CCCCC1 (stereo unspecified) — lower, 17.82%
- Fc1ccc(C2(NCc3noc(C4CC4)n3)CCC2)cc1 — lower, 7.462%
- Cn1ccnc1CN1CC[C@@H]2[C@@H](CCC(=O)N2CCc2c[nH]cn2)C1 — lower, 16.03%
- N#Cc1cn(C2CC2)c(=O)n(CC(O)c2ccc(OC(F)F)cc2)c1=O (stereo unspecified) — lower, -10.28%
- CC(C)N(Cc1c[nH]nc1-c1ccc2c(c1)OCO2)Cc1nccn1C — lower, -1.902%
- CN(C)C(=O)COCc1cncc2c1CCN(Cc1nccn1C)C2 — lower, -3.709%
- CN1CCN(c2ncc3c(c2C(=O)O)CCN(C2CCOC2)C3)CC1.O=C(O)C(F)(F)F.O=C(O)C(F)(F)F (stereo unspecified) — lower, 2.308%
- CN(C)CCOCc1cncc2c1CCN(C(=O)C1CCOCC1)C2.O=C(O)C(F)(F)F.O=C(O)C(F)(F)F — lower, 112.9%
- O=C(C1CC=CC1)N1CCc2c(COCc3ccncc3)cncc2C1.O=C(O)C(F)(F)F.O=C(O)C(F)(F)F — lower, -4.118%
- CN(C)CCOCc1cncc2c1CCN(C1CCOCC1)C2.O=C(O)C(F)(F)F.O=C(O)C(F)(F)F.O=C(O)C(F)(F)F — lower, 96.48%
- CCN(CC)c1ncc2c(c1C(=O)O)CCN(C1CCOC1)C2.O=C(O)C(F)(F)F (stereo unspecified) — lower, 12.85%
- Cn1ccnc1CNC[C@H]1Cn2cc(-c3ccccc3)nc2CO1 — lower, -17.11%
- COc1cc(F)ccc1NC(=O)NCCNC(=O)OC(C)(C)C — lower, 3.046%
- CN(C)c1ccc(NC(=O)N2CCCCC2c2ncc[nH]2)cn1 (stereo unspecified) — lower, 3.844%
- OCCN(Cc1cccnc1)c1ccc(Br)cn1 — lower, -12.52%
- c1ccc(Cn2ccnc2CN2CCCC2c2noc(C3CC3)n2)cc1 (stereo unspecified) — lower, 9.89%
